Assay results from the supplement of paper PMC6555819.

test system: RARg homodimer (NR concentration 270 nM); assay: PBM binding z-score (relative to random genomic background probes); higher = stronger binding; sequences stand for … in GC…GCGATTGACAGCGTAGAATGAAGG
Outline: (§1)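 Ligand-free nuclear receptor dimers were applied to custom Agilent 4×180K protein-binding microarrays whose double-stranded probes carried direct-repeat seeds, single-nucleotide variants, half-site ablations and random human genomic background sequences in 34-nt variable regions. Incubation lasted 1 h. Binding z-scores were computed against the random background probes from regression-normalized fluorescence.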

Sequence | PBM binding z-score
CTGAGTAGGTTACGAGGGGGCATTCAGTGCGAAT | 2.47
TCGAGTAGTTTACGGGGGCATTCAGGGATGAAGA | 1.57
CTCTGTAGGTTAAGGGGGTCATTCAGTTTGAAAG | 4.07
CTATGTAGGTTAAGGGGGGCATTCAGTTTGAAAG | 2.84
CTATGCAGGTTAAGGGGGTCATTCAGTTTGAAAG | 4.11
CCGAGTAGGTTACGAGAGGGCATTCAGTGCGAAT | 1.42
CTATGTAGGTTAAGGGGGTCGTTCAGTTTGAAAG | 2.06
CTATGTCGGTTAAGGGGGTCATTCAGTTTGAAAG | 4.15
TCGAGGAGGTTACGGGGGCATTCAGGGATGAAGA | 3.37
TCGAGTAGGTTACAGGGGCATTCAGGGATGAAGA | 0.679
TCGAGTAGGTTACGGGGGCATTTAGGGATGAAGA | 2.58
CTATCTAGGTTAAGGGGGTCATTCAGTTTGAAAG | 4.36
CTATGTAGGTTAAGGGGGTCATTCAATTTGAAAG | 3.88
CCGAGTTGGTTACGAGGGGGCATTCAGTGCGAAT | 1.44
CTATGTATGTTAAGGGGGTCATTCAGTTTGAAAG | 3.61
TCGAGTAGGTTACCGGGGCATTCAGGGATGAAGA | 0.946
TCTAGTAGGTTACGGGGGCATTCAGGGATGAAGA | 3.21
TCGAGTAGGTTACGGGGCCATTCAGGGATGAAGA | 0.954
CCGGGTAGGTTACGAGGGGGCATTCAGTGCGAAT | 2.22
TCGAGTAGGTTACGGGGGCATTCAAGGATGAAGA | 2.33

Sequence | PBM binding z-score
CTAAGTAGGTTAAGGGGGTCATTCAGTTTGAAAG | 4.03
TCGAGTAGCTTACGGGGGCATTCAGGGATGAAGA | 0.544
TCGAGTAGGTTACGGGGGCATTCACGGATGAAGA | 2.31
CTATGTAAGTTAAGGGGGTCATTCAGTTTGAAAG | 3.19
CTATGTAGGTTATGGGGGTCATTCAGTTTGAAAG | 4.08
TCGAGTAGGTTACGGGGGCATTCCGGGATGAAGA | 2.56
CTATGTAGGTTAAGGGGGTCATTCACTTTGAAAG | 4.05
TCGAGTAGGTTATGGGGGCATTCAGGGATGAAGA | 1.29
CCGAGTAGGATACGAGGGGGCATTCAGTGCGAAT | 0.779
CTATGTAGGTTAAGGGGGTCATTCAGTTTGAAAG | 4
TCGAGTAGGTTACGGGGGCGTTCAGGGATGAAGA | 1.99
TCGAGTAGGTTACGGGGGCATTAAGGGATGAAGA | 2.32
CCGAGTAGGTTATGAGGGGGCATTCAGTGCGAAT | 2.83
CCGAGTAGCTTACGAGGGGGCATTCAGTGCGAAT | 0.544
TCGAGTAGGTTACGGGGGTATTCAGGGATGAAGA | 1.62
CCGTGTAGGTTACGAGGGGGCATTCAGTGCGAAT | 3.23
CTATGTAGGGTAAGGGGGTCATTCAGTTTGAAAG | 3.92
CTATGTAGGTTAAGGGTGTCATTCAGTTTGAAAG | 0.949
CCTAGTAGGTTACGAGGGGGCATTCAGTGCGAAT | 2.96

test system: RXRa DBDmut IVT, anti-RXR (DBD mutation: RXRa K156A/R161A, NR concentration 90 nM); assay: as above
Outline: as §1

Sequence | PBM binding z-score
CTGAGTAGGTTACGAGGGGGCATTCAGTGCGAAT | 1.46
TCGAGTAGTTTACGGGGGCATTCAGGGATGAAGA | 2.09
CTCTGTAGGTTAAGGGGGTCATTCAGTTTGAAAG | 2.52
CTATGTAGGTTAAGGGGGGCATTCAGTTTGAAAG | 2.58
CTATGCAGGTTAAGGGGGTCATTCAGTTTGAAAG | 2.38
CCGAGTAGGTTACGAGAGGGCATTCAGTGCGAAT | 0.522
CTATGTAGGTTAAGGGGGTCGTTCAGTTTGAAAG | 1.7
CTATGTCGGTTAAGGGGGTCATTCAGTTTGAAAG | 2.98
TCGAGGAGGTTACGGGGGCATTCAGGGATGAAGA | 2.51
TCGAGTAGGTTACAGGGGCATTCAGGGATGAAGA | 0.69
TCGAGTAGGTTACGGGGGCATTTAGGGATGAAGA | 2.03
CTATCTAGGTTAAGGGGGTCATTCAGTTTGAAAG | 2.55
CTATGTAGGTTAAGGGGGTCATTCAATTTGAAAG | 2.02
CCGAGTTGGTTACGAGGGGGCATTCAGTGCGAAT | 2.58
CTATGTATGTTAAGGGGGTCATTCAGTTTGAAAG | 3.03
TCGAGTAGGTTACCGGGGCATTCAGGGATGAAGA | -0.0634
TCTAGTAGGTTACGGGGGCATTCAGGGATGAAGA | 2.95
TCGAGTAGGTTACGGGGCCATTCAGGGATGAAGA | 0.0548
CCGGGTAGGTTACGAGGGGGCATTCAGTGCGAAT | 0.966
TCGAGTAGGTTACGGGGGCATTCAAGGATGAAGA | 1.68

Sequence | PBM binding z-score
CTAAGTAGGTTAAGGGGGTCATTCAGTTTGAAAG | 2.69
TCGAGTAGCTTACGGGGGCATTCAGGGATGAAGA | 1.14
TCGAGTAGGTTACGGGGGCATTCACGGATGAAGA | 1.78
CTATGTAAGTTAAGGGGGTCATTCAGTTTGAAAG | 3.07
CTATGTAGGTTATGGGGGTCATTCAGTTTGAAAG | 2.33
TCGAGTAGGTTACGGGGGCATTCCGGGATGAAGA | 1.49
CTATGTAGGTTAAGGGGGTCATTCACTTTGAAAG | 2.33
TCGAGTAGGTTATGGGGGCATTCAGGGATGAAGA | 1.84
CCGAGTAGGATACGAGGGGGCATTCAGTGCGAAT | 0.527
CTATGTAGGTTAAGGGGGTCATTCAGTTTGAAAG | 2.56
TCGAGTAGGTTACGGGGGCGTTCAGGGATGAAGA | 1.4
TCGAGTAGGTTACGGGGGCATTAAGGGATGAAGA | 1.61
CCGAGTAGGTTATGAGGGGGCATTCAGTGCGAAT | 1.66
CCGAGTAGCTTACGAGGGGGCATTCAGTGCGAAT | 1.5
TCGAGTAGGTTACGGGGGTATTCAGGGATGAAGA | 1.44
CCGTGTAGGTTACGAGGGGGCATTCAGTGCGAAT | 1.74
CTATGTAGGGTAAGGGGGTCATTCAGTTTGAAAG | 2.91
CTATGTAGGTTAAGGGTGTCATTCAGTTTGAAAG | 0.738
CCTAGTAGGTTACGAGGGGGCATTCAGTGCGAAT | 1.47
